Results reported in PubChem BioAssay.
Measured potencies and affinities stand elsewhere. Calls of active or inactive are those of the source. The limit is not given here; nearly all actives have IC50 up to about 0.91 µM.

Molecular target: Calcium-dependent protein kinase 4 (Plasmodium falciparum (isolate 3D7)) (UniProt Q8IBS5)
Test: PfCDPK4 kinase inhibitors, biochemical, TCAMS library (AID 1159588)
Settings: recombinant PfCDPK4, Kinase-Glo ATP depletion luminescence

Calcium-dependent protein kinase 4 (Plasmodium falciparum (isolate 3D7)), sequence (Q8IBS5 whole entry, looked up): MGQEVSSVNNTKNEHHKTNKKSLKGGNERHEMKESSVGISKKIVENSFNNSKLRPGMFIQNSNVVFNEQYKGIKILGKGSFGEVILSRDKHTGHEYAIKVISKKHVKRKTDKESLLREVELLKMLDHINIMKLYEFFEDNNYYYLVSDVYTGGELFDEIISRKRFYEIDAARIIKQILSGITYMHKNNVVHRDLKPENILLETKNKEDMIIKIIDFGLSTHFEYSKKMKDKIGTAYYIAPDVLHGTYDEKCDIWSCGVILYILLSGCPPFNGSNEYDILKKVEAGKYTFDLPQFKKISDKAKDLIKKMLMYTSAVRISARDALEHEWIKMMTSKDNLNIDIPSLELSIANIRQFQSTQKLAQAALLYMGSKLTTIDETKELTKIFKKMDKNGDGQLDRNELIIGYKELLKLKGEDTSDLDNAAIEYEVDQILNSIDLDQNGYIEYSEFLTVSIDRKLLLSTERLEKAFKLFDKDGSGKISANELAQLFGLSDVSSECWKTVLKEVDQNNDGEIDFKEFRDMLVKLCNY

Compound | outcome
c1ccc(C(OCCC2CCN(Cc3cccc4cccnc34)CC2)c2ccccc2)cc1 | inactive
Cc1ccc(C)c(C=CC(=O)NC2CCC(CN3CCC(c4c[nH]c5ccccc45)CC3)CC2)c1 (stereo not given) | inactive
Cc1cc(N)nc2ccc(CNCCc3ccccc3Br)cc12 | inactive
Fc1ccc(N(c2nc(-c3cc(F)cc(C(F)(F)F)c3)cs2)C2CCNCC2)cc1 | inactive
CC(Cc1ccc(SC(C)C)cc1)NCC(O)c1cccc(Cl)c1 (stereo not given) | inactive
CC[C@H]1CN2CC[C@@H]1C[C@H]2[C@H](O)c1cc(-c2ccc(F)cc2)nc2ccc(O)cc12 | inactive
CC(=O)Nc1ccc2[nH]cc(C3CCN(CC4CCN(C(=O)/C=C/c5ccc(Cl)c(Cl)c5)CC4)CC3)c2c1 | inactive
COc1ccc(O)c(CN2CCN(c3cc(C)ccc3C)CC2)c1 | inactive
CCN1CC=C(c2c[nH]c3ccccc23)CC1 | inactive
CC[C@H]1CN2CC[C@H]1C[C@H]2[C@H](O)c1cc(/C=C/c2ccc(F)cc2)nc2ccc(OC)cc12 | inactive
O=C(NCc1ccc(S(=O)(=O)N2CCC(CN3CCC(c4c[nH]c5ccccc45)CC3)CC2)s1)c1ccccc1 | inactive
COC(=O)c1ccc(CC(C)NCC(O)c2cccc(Cl)c2Cl)cc1 (stereo not given) | inactive
COCCNCc1cccc(-c2ccc(CN(C(=O)Nc3ccccc3)C3CCN(Cc4ccccc4)CC3)cc2)c1 | inactive
C=Cc1cc(OC)c2c(c1)c(=O)oc1c2cc(OC)c2c(O)ccc([C@H]3O[C@H]([C@@H](C)O)[C@H](O)[C@H]3O)c21 | inactive
c1ccc(C(OCCC2CCN(Cc3cccnc3)CC2)c2ccccc2)cc1 | inactive
N#Cc1ccc(N(CC(=O)NCCc2ccccc2)CC2CC2)c2ccccc12 | inactive
Cc1ccc(C)c(N2CCN(Cc3ccccc3O)CC2)c1 | inactive
CC[C@H]1CN2CC[C@H]1C[C@H]2[C@H](O)c1cc(N2CCCC(CO)C2)nc2ccc(OC)cc12 (stereo not given in full) | inactive
COc1cccc(CN2CCC(CCOC(c3ccccc3)c3ccc(Cl)cc3)CC2)c1O (stereo not given) | inactive
CN1CC=C(c2c[nH]c3ccc(-c4ccccc4)cc23)CC1 | inactive

Compound | outcome
Cc1csc(NC2=NCCN2)n1 | inactive
CSc1ccc(C[C@@H](C)NC[C@H](O)c2cccc(Cl)c2)cc1 | inactive
O=C(c1cc(C(F)(F)F)cc(C(F)(F)F)c1)N1CC[C@H](CCN2CCC3(CC2)C(=O)NCN3c2ccccc2)C[C@H]1Cc1ccc(Cl)c(Cl)c1 | inactive
CC[C@H]1CN2CC[C@H]1C[C@H]2[C@H](O)c1cc(-c2ccc(SC)cc2)nc2ccc(OC)cc12 | inactive
CC(C)CNCc1cccc(-c2cccc(CN(C(=O)Nc3ccccc3)C3CCN(Cc4ccccc4)CC3)c2)c1 | inactive
Cc1ccc(CC(C)NCC(O)c2cccc(C(F)(F)F)c2)cc1F (stereo not given) | inactive
O=C(Nc1ccc(Oc2ccccc2)cc1)NC1CCC(CN2CCC(c3c[nH]c4ccccc34)CC2)CC1 (stereo not given) | inactive
O=C(/C=C/c1ccc(Cl)c(Cl)c1)N(Cc1ccccc1)C1CCC(CN2CCC(c3c[nH]c4ccccc34)CC2)CC1 (stereo not given) | inactive
CNCCCCCCOc1ccc(CC(C)NCC(O)c2cccc(C(F)(F)F)c2)cc1 (stereo not given) | inactive
CC[C@H]1CN2CC[C@@H]1C[C@@H]2[C@@H](O)c1cc(-c2ccc(F)cc2)nc2ccc(OC)cc12 | inactive
COCCNCc1ccc(-c2ccc(CN(C(=O)NC3CCCCC3)C3CCN(Cc4ccccc4)CC3)cc2)cc1 | inactive
CCCCn1c(C)c(C(=O)OCC)c2cc(OC(C)=O)c(Br)cc21 | inactive
Cn1cc(CN2CCC(CCOC(c3ccccc3)c3ccccc3)CC2)cn1 | inactive
O=C(Cc1cc(=O)oc2cc(O)ccc12)NC1CCC(CN2CCC(c3c[nH]c4ccccc34)CC2)CC1 (stereo not given) | inactive
CC(C)c1ccc(C=CC(=O)NC2CCC(CN3CCC(c4c[nH]c5ccccc45)CC3)CC2)cc1 (stereo not given) | inactive
COc1ccc(CC(C)NCC(O)c2cccc(Br)c2)cc1 (stereo not given) | inactive
C=C[C@H]1CN2CC[C@@H]1C[C@H]2[C@H](O)c1cc(-c2ccc(F)cc2)nc2ccc(OC)cc12 | inactive
CN1CC=C(C=Cc2c[nH]c3ccccc23)CC1 | inactive
CNCC(O)c1cc(Cl)c(Cl)cc1C (stereo not given) | inactive
[O-]c1n[n+](C2CCCCC2)no1 | inactive
